The nature of the experiment: qHTS Assay for Lipid Storage Modulators (AID 1519). On activity change, negative = inhibition: on the % scale 0 is the no-effect control and ±100 the full control effect. The settings on record: Drosophila S3 cells, BODIPY lipid droplet/cell ratio, laser cytometry, cells loaded with oleic acid. The gist of the method: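 Cells seeded at 5,000 per well were treated with compounds over a concentration series and loaded with oleic acid (400 uM, as added). Lipid droplet fluorescence (488 nm excitation, 500-530 nm channel) was read by laser-scanning cytometry and normalized to 20 uM Triacsin C.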
In general terms: qHTS replaces the single test concentration by a dilution series.

[1] abbreviates: measured here: cell count channel max response.
Setting [2] is: measured here: lipid channel max response.

Consider 33 compounds from PubChem BioAssay (NCATS).

Values joined by “and” are separate entries in the source; they are usually repeats but may differ in a detail not shown here. Equal entries are not always repeated. Inconclusive results are not listed. Active and inactive are the calls of the source. The call rests on the fitted dose curve.

With `CCCCNc1ccc(C(=O)OCCOCCOCCOCCOCCOCCOCCOCCOCCOC)cc1`, for the setting “at 25.7 µM (top of the series)”, the activity change, negative = inhibition is -1.21% (inactive). Besides, the max response under setting [1] was -3.1% and the max response under setting [2] was -4.96%.

As for `CCN(CC)CCOC(=O)C(Cc1cccc2ccccc12)CC1CCCO1` (centres undefined), for the setting “at 57.5 µM (top of the series)”, the activity change, negative = inhibition is 2.17% (inactive). The max response amounted to 20.1% under setting [1] and 24.7% under setting [2].

Turning to `C[N+]1(C)CCC(=C(c2ccccc2)c2ccccc2)CC1`, the activity change, negative = inhibition (at 25.7 µM (top of the series)) is 0.0072% (inactive). Also, the max response stood at 2.33% under setting [1] and 0.67% under setting [2].

Take `CN(C)CCOC(=O)C(c1ccccc1)C1(O)CCCC1` (centres undefined): the activity change, negative = inhibition (at 57.5 µM (top of the series)) was 8.35% (inactive). Also, the max response reads like this: under setting [1], 13.8%; under setting [2], 27.5%.

In the case of `CCOC(=O)Nc1ccc2c(c1)N(C(=O)CCN1CCOCC1)c1ccccc1S2`, the activity change, negative = inhibition (at 25.7 µM (top of the series)) was -4.54% (inactive). For the same compound, the max response by setting is: under setting [1], -0.906%; under setting [2], -3.86%.

Consider `CN1CCC(OC(c2ccccc2)c2ccccc2)CC1`, for which the activity change, negative = inhibition (at 25.7 µM (top of the series)) is -2.89% (inactive). The max response by setting is: under setting [1], -24.7%; under setting [2], -25.4%.

In the case of `COc1ccc(CN(CCN(C)C)c2ncccn2)cc1`, the activity change, negative = inhibition (at 57.5 µM (top of the series)) was 7.7% (inactive). For the same compound, the max response reads like this: under setting [1], 6.82%; under setting [2], 17.3%.

In the case of `CC[C@H](c1ccc(O)cc1)[C@@H](CC)c1ccc(O)cc1`, where the note is “at 25.7 µM (top of the series)”, the activity change, negative = inhibition was -3.44% (inactive). For the same compound, the max response by setting is: under setting [1], -23%; under setting [2], -23.9%.

For `CCc1oc2ccccc2c1C(=O)c1cc(Br)c(O)c(Br)c1`, for the setting “at 25.7 µM (top of the series)”, the activity change, negative = inhibition is 0.0966% (inactive). Further, the max response runs as follows: under setting [1], -13%; under setting [2], -17.1%.

Take `Cc1cc(-c2ccccc2)nnc1NCCN1CCOCC1`: the activity change, negative = inhibition (at 25.7 µM (top of the series)) is 1.62% (inactive). Further, the max response under setting [1] was -6.4% and the max response under setting [2] is -4.28%.

As for `CCOC(=O)c1ccc(N)cc1`, the activity change, negative = inhibition (at 25.7 µM (top of the series)) is 4.88% (inactive). In addition, the max response was -2.21% under setting [1] and -0.169% under setting [2].

With `CC(C)NCC(O)c1ccc2ccccc2c1` (centres undefined), the activity change, negative = inhibition (at 57.5 µM (top of the series)) was 9.75% (inactive). In addition, the max response under setting [1] was 8.22% and the max response under setting [2] stood at 21.3%.

For `CC(=O)NCCCCCC(=O)O`, the activity change, negative = inhibition (at 57.5 µM (top of the series)) is 4.31% (inactive). Besides, the max response under setting [1] came out at 6.35% and the max response under setting [2] came to 14.8%.

Regarding `COc1cc(C)nc(-n2nc(C)cc2OC)n1`, the activity change, negative = inhibition (at 25.7 µM (top of the series)) was -0.43% (inactive). Also, the max response is -1.69% under setting [1] and -3.43% under setting [2].

`CCN(CC)CCOc1ccc2c(c1)C(=O)c1cc(OCCN(CC)CC)ccc1-2`: the activity change, negative = inhibition (at 57.5 µM (top of the series)) was 7.59% (inactive). For the same compound, the max response is -3.23% under setting [1] and 9.04% under setting [2].

On to `CC(=O)NO`, for which the activity change, negative = inhibition (at 57.5 µM (top of the series)) is 3.44% (inactive). Besides, the max response under setting [1] amounted to 22.2% and the max response under setting [2] is 28.9%.

Consider `CC(C(=O)O)c1cccc(Oc2ccccc2)c1` (centres undefined), for which the activity change, negative = inhibition (at 57.5 µM (top of the series)) is 9.66% (inactive). Besides, the max response under setting [1] turned out to be 14.6% and the max response under setting [2] came out at 29.6%.

As to `CCCCC(CC)CN1CN(CC(CC)CCCC)CC(C)(N)C1` (centres undefined), the activity change, negative = inhibition (at 57.5 µM (top of the series)) was 3.27% (inactive). Moreover, the max response runs as follows: under setting [1], 28.9%; under setting [2], 41.5%.

For the compound `CCN1CCCC(OC(=O)C(c2ccccc2)c2ccccc2)C1` (centres undefined), for the setting “at 57.5 µM (top of the series)”, the activity change, negative = inhibition is -10.7% (inactive). The max response is, setting by setting: under setting [1], -5.03%; under setting [2], -14.3%.

For the compound `NS(=O)(=O)c1cc(C(=O)O)cc(N2CCCC2)c1Oc1ccccc1`, for the setting “at 25.7 µM (top of the series)”, the activity change, negative = inhibition was -4.05% (inactive). Further, the max response by setting is: under setting [1], -4.21%; under setting [2], -6.59%.

For the compound `CCC(Cc1c(I)cc(I)c(N)c1I)C(=O)O` (centres undefined), the activity change, negative = inhibition (at 57.5 µM (top of the series)) was 4.6% (inactive). For the same compound, the max response amounted to 19.5% under setting [1] and 27.1% under setting [2].

As to `O=C1C(=O)c2ccccc2C(O)=C1C1CCC(c2ccc(Cl)cc2)CC1` (centres undefined), the activity change, negative = inhibition (at 57.5 µM (top of the series)) was 10.1% (inactive). In addition, the max response is 7.54% under setting [1] and 21.8% under setting [2].

As for `Nc1ccc(C(=O)NCC(=O)O)cc1`, the activity change, negative = inhibition (at 25.7 µM (top of the series)) is -0.313% (inactive). Besides, the max response was -0.767% under setting [1] and 0.146% under setting [2].

In the case of `CCCc1ncc(C[n+]2ccccc2C)c(N)n1`, the activity change, negative = inhibition (at 25.7 µM (top of the series)) was -1.66% (inactive). Further, the max response was determined as 1.76% under setting [1] and 0% under setting [2].

In the case of `CCc1cc(Cl)c(OC)c(C(=O)NC[C@@H]2CCCN2CC)c1O`, the activity change, negative = inhibition (at 25.7 µM (top of the series)) was -7.25% (inactive). Besides, the max response was -16.4% under setting [1] and -19.5% under setting [2].

Take `COc1cc(C(=O)NCc2ccc(OCCN(C)C)cc2)cc(OC)c1OC`: the activity change, negative = inhibition (at 25.7 µM (top of the series)) is -1.74% (inactive). Further, the max response reads like this: under setting [1], -6.84%; under setting [2], -7.91%.

Regarding `CCCCc1cc2ccccc2c(OCCN(C)C)n1`, the activity change, negative = inhibition (at 25.7 µM (top of the series)) was -1.95% (inactive). In addition, the max response by setting is: under setting [1], -12.7%; under setting [2], -12.3%.

With `C[N+]12CCC(CC1)C(OC(=O)C(O)(c1ccccc1)c1ccccc1)C2` (centres undefined), the activity change, negative = inhibition (at 57.5 µM (top of the series)) is 1.37% (inactive). The max response turned out to be 13% under setting [1] and 15.6% under setting [2].

Take `CCCCCN=C(N)N/N=C/c1c[nH]c2ccc(OC)cc12`: where the note is “at 57.5 µM (top of the series)”, the activity change, negative = inhibition is 10.2% (inactive) and 3.1% (inactive). In addition, the max response under setting [1] was 15.4% and 9.7%; the max response under setting [2] was 28.4% and 15.4%.

As to `OCCOCCN1CCN(C2=Nc3ccccc3Sc3ccccc32)CC1`, the activity change, negative = inhibition (at 57.5 µM (top of the series)) is 5.93% (inactive). For the same compound, the max response reads like this: under setting [1], 10.4%; under setting [2], 19.3%.

As to `Cc1c(-c2ccccc2)oc2c(C(=O)OCCN3CCCCC3)cccc2c1=O`, the activity change, negative = inhibition (at 25.7 µM (top of the series)) was 1.6% (inactive). The max response runs as follows: under setting [1], 5.61%; under setting [2], 7.37%.

For `CC(=O)Nc1ccc(S(=O)(=O)Nc2ccc([N+](=O)[O-])cc2)cc1`, for the setting “at 57.5 µM (top of the series)”, the activity change, negative = inhibition is 7.58% (inactive). Also, the max response by setting is: under setting [1], 4.05%; under setting [2], 18.4%.

For `Nc1ccc(S(=O)(=O)Nc2cnc3ccccc3n2)cc1`, the activity change, negative = inhibition (at 25.7 µM (top of the series)) was -4.76% (inactive). For the same compound, the max response is, setting by setting: under setting [1], -5.93%; under setting [2], -10.6%.
